Reference: PubChem BioAssay
Where a SMILES comes first, the peptide text is derived from it. [ ]: non-standard residue; d: D form. ξ: configuration not given here. ξV = CC(C)C(N)C(=O)O

Key:
[1] = test system: Botulinum neurotoxin type F light chain protease (Clostridium botulinum); test: Botulinum neurotoxin type F light chain protease inhibition, multiplex microsphere flow cytometry, validation set (AID 588459); settings: multiplex microsphere protease substrate cleavage assay, at 10 µM, stronger effect = higher value
[2] = molecular target: Botulinum neurotoxin type A (Clostridium botulinum) (UniProt P0DPI0); test: BoNT/A light chain protease inhibitors, biochemical, multiplex microsphere flow cytometry, validation set (AID 588460); settings: at 10 µM, stronger effect = higher value
[3] = molecular target: Lethal factor (Bacillus anthracis) (UniProt P15917); test: Lethal factor protease inhibitors, Bacillus anthracis, multiplex microsphere cleavage assay, validation set (AID 588461); settings: flow cytometry, at 10 µM, stronger effect = higher value

Measured: inhibition

Botulinum neurotoxin type A (Clostridium botulinum), sequence (P0DPI0 whole entry, looked up): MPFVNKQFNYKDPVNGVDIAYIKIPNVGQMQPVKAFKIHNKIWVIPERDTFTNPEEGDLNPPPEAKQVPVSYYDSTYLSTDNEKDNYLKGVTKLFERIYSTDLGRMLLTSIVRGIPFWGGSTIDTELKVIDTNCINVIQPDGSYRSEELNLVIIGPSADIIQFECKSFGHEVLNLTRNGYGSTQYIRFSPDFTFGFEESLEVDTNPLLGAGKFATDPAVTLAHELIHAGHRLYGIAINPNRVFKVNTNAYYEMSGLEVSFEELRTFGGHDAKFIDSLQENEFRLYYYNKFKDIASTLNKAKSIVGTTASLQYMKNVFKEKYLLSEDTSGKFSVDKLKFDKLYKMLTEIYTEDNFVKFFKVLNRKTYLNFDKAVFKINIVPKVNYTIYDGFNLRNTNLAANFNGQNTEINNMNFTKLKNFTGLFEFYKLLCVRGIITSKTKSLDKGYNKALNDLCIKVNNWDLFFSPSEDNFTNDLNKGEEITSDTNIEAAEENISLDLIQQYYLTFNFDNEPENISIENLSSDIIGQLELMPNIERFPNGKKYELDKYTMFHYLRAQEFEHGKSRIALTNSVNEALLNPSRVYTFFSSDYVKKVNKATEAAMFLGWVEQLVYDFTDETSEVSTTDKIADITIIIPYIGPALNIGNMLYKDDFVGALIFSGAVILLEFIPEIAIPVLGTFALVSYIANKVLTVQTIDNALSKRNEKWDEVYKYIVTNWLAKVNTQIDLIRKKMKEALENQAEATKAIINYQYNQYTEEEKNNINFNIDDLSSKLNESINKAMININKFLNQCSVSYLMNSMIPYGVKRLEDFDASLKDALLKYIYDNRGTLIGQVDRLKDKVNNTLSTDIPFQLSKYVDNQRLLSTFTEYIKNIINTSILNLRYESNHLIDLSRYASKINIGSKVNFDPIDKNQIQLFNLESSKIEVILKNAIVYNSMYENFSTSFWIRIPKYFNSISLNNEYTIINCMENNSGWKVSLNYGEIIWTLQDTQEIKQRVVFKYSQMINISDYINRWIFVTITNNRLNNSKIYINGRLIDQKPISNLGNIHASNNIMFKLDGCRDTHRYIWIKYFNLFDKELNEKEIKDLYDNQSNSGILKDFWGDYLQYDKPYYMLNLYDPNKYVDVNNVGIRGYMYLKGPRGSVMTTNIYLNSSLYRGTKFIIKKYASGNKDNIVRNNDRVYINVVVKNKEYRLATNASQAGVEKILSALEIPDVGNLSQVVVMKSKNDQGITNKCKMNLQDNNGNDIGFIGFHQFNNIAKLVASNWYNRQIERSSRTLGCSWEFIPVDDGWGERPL
Lethal factor (Bacillus anthracis), sequence (P15917 whole entry, looked up): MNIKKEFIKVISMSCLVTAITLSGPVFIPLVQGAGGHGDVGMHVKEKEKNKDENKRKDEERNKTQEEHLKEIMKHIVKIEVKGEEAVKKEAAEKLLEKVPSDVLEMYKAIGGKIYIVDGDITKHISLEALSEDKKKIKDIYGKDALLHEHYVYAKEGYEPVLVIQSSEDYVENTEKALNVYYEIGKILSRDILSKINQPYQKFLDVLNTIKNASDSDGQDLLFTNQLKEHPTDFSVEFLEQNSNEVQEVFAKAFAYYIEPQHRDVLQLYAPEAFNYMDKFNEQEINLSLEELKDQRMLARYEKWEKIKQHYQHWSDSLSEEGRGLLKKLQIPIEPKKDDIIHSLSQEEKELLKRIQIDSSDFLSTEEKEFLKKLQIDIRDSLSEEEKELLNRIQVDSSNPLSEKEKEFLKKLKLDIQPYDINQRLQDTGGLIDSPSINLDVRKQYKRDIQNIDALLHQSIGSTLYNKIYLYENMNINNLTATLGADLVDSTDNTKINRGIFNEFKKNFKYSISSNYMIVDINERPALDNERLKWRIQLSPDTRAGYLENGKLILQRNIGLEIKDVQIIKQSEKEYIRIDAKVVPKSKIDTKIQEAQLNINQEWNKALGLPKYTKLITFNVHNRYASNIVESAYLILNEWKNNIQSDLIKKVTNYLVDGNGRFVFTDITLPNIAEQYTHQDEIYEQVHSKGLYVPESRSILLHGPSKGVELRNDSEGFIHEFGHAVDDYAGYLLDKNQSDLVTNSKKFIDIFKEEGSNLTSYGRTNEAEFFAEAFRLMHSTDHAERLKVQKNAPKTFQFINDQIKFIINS

COC1=CC(=O)CC(C)C12Oc1c(Cl)c(OC)cc(OC)c1C2=O (centres undefined)
inactive: [1] -0.7% | [2] -0.1% | [3] -1.8%

COc1cc(C2CC(=O)NC3=C2C(=O)CC(C)(C)C3)ccc1O (centres undefined)
inactive: [1] -1.7% | [2] 0.3% | [3] 0%

C/C(=N\NC(=O)C1(C)CC1(Br)Br)c1ccc([N+](=O)[O-])cc1 (centres undefined)
inactive: [1] 2.6% | [2] 0.4% | [3] -7.9%

O=C(CCCCC(=O)NC1CCCC1)NC1CCCC1
inactive: [1] 1.5% | [2] 0.2% | [3] -3.4%

CCN(CCCCCN(C)C)Cc1cc2ccccc2o1
inactive: [1] 4.7% | [2] -1.1% | [3] 8.8%

Cc1nc2ccccc2n1CC(O)Cn1c2ccccc2c2ccccc21 (centres undefined)
inactive: [1] 2.9% | [2] -0.1% | [3] -0.7%

Cc1cnc(N)c2c(=O)oc3ccccc3c12
inactive: [1] 1.3% | [2] 0.4% | [3] -4.6%

CCOc1ccccc1Oc1coc2cc(OCC(=O)O)ccc2c1=O
inactive: [1] 0% | [2] 1.4% | [3] 0.2%

COc1ccc(C(CC(=O)N2CCOCC2)C(C)C)cc1 (centres undefined)
inactive: [1] -4.7% | [2] -1.9% | [3] -8.6%

O=C(NCc1ccc(N2CCCC2=O)cc1)c1cccc(Cl)c1
inactive: [1] -4.5% | [2] -2.2% | [3] 1%

CC(=O)Nc1ccc2[nH]c(C)c(CC=C(Cl)Cl)c(=O)c2c1
inactive: [1] -0.7% | [2] -1.7% | [3] -4.2%

CC1(C)C(=O)OC(C(=O)c2ccc(Cl)cc2)C(C)(C)C1=O (centres undefined)
inactive: [1] 1.9% | [2] 1.3% | [3] -3.1%

COc1ccccc1-c1c(C(F)(F)F)oc2cc(OC(=O)c3ccc([N+](=O)[O-])cc3)ccc2c1=O
inactive: [1] 0.7% | [2] -0.5% | [3] 3.7%

Cc1ccccc1-c1coc2cc(O)ccc2c1=O
inactive: [1] -3.4% | [2] 0.2% | [3] 1.6%

CC1(C)O[C@@H]2C[C@H]3[C@@H]4C[C@H](F)C5=CC(=O)CC[C@]5(C)[C@H]4[C@@H](O)C[C@]3(C)[C@]2(C(=O)CO)O1
inactive: [1] 1.1% | [2] -0.8% | [3] 10.7%

Cn1c(=O)c2c(ncn2CC(O)CO)n(C)c1=O (centres undefined)
inactive: [1] 2.3% | [2] 1% | [3] 2%

CCn1cc(C(=O)O)c(=O)c2cc(F)c(N3CCNCC3)cc21
inactive: [1] -0.1% | [2] -0.5% | [3] 2.3%

CC(=O)Oc1ccc2c(=O)c(Oc3ccccc3[N+](=O)[O-])coc2c1
inactive: [1] 0.2% | [2] -1.2% | [3] -6.2%

CC1(C)CC(=O)c2c(nc3ccccc3c2N)C1
inactive: [1] 1% | [2] -0.5% | [3] 7.9%

COc1ccc2c(c1)[nH]c1c(=O)n(Cc3ccccn3)cnc12
inactive: [1] 3.9% | [2] -1% | [3] -4.7%

OC(COCc1ccccc1)CN1CCN(Cc2ccc3c(c2)OCO3)CC1 (centres undefined)
inactive: [1] 0.6% | [2] 0.3% | [3] 2.8%

C[N+](C)(C)CCCCCCCCCC[N+](C)(C)C
inactive: [1] -0.3% | [2] -0.8% | [3] -5.3%

CC(=O)[C@@H]1[C@@H](C(=O)c2ccc(C)cc2)[C@]2(C(=O)Nc3ccccc32)[C@H]2C=Cc3cc(F)ccc3N12
inactive: [1] 2.2% | [2] 1.6% | [3] -6.9%

CC(=O)Nc1ccc(CN2CCN(C3CCCCC3)C(CCO)C2)cc1 (centres undefined)
inactive: [1] -0.2% | [2] -1.1% | [3] -3.7%

Cc1cc(C(=O)NC(CC(C)C)C(=O)O)cc(C)c1[N+](=O)[O-] (centres undefined)
inactive: [1] -4.1% | [2] -0.3% | [3] -5.7%

CCC12CN3CC(CC)(CN(C1)C31C(=O)N(C)c3ccc(C)cc31)C2=O (centres undefined)
inactive: [1] -1.6% | [2] 0.1% | [3] -7.3%

CC(=O)NC(C(=O)NCC(N)=O)C(C)C (centres undefined) (Ac-[ξV]-Gly-NH2)
inactive: [1] -3% | [2] 0.1% | [3] 0.5%

O=C(O)c1cc2cc(Cl)cc(Cl)c2oc1=O
inactive: [1] -2.3% | [2] 0.4% | [3] 1.1%
